Measurements as given in paper PMC4552634, “A New Set of Chemical Starting Points with Plasmodium falciparum Transmission-Blocking Potential for Antimalarial Drug Discovery” (PLoS ONE, 2015).
Hit rate of the full screen: of about 13,000 compounds, about 3,200 (25%) showed an effect of 50% or more. This is one part of the list.

These compounds were tested on P. falciparum stage V gametocytes. Details: 48 h, 5 µM; inhibitor.
Parameters: BacTiter-Glo ATP luminescence viability of purified stage V gametocytes in 384-well plates, per cent inhibition versus DMSO
For `O=C(/C=C/c1ccccc1Cl)Nc1ccc(Br)c(OCCN2CCC(O)(c3ccccc3)CC2)c1` [TCMDC-140960], the “% Inhibition” value was 2.038%. For `CCCCCCCCN1CCCN(C(=O)c2cccc(NC(=O)Nc3ccc4ccccc4c3)c2)CC1` [TCMDC-141690], the “% Inhibition” value was -11.26%. In the case of `COc1cc(/C=C/C(=O)NC2CCC(N3CCC(c4ccccc4C)CC3)CC2)cc(OC)c1` (centres unmarked) [TCMDC-133516], the “% Inhibition” value is reported as -90.94%. In the case of `CC(C)c1ccc(C=CC(=O)N2CCC(CCN3CCC(c4c[nH]c5ccccc45)CC3)CC2)cc1` [TCMDC-139942], the “% Inhibition” value is reported as 110.7%. With `CCOc1ccc(NC(=O)c2ccc(CN3CCCN(Cc4cccc(O)c4)CC3)cc2)cc1` [TCMDC-136436] the “% Inhibition” value was 8.028%. With `COc1ccc2nccc([C@@H](O)CN3CCC(NC(=O)c4nc(Cl)c(Cl)c(N)c4Cl)CC3)c2c1` [TCMDC-140771] the “% Inhibition” value was 4.246%. With `Cc1[nH]c(C)c(-c2ccc(-c3cc(C(F)(F)F)cc(C(F)(F)F)c3)nc2)c(=O)c1Br` [TCMDC-136015] the “% Inhibition” value was 76.88%. With `N=C(N)NCCCCN(Cc1ccccc1)c1ccccc1` [TCMDC-131834] the “% Inhibition” value was 24.97%. With `CCCCCN1CCCC(CNS(=O)(=O)c2ccc(C(=O)Nc3ccc(C(F)(F)F)cc3)cc2)C1` (centres unmarked) [TCMDC-133679] the “% Inhibition” value was -5.047%. `O=C(Nc1ccccc1C(F)(F)F)Nc1nn(Cc2c(F)cccc2Cl)cc1Br` [TCMDC-124365] was tested, and the “% Inhibition” value was -20.4%. For `CN(C)CCCc1cc2c(cc1Cl)CCN2C(=O)Nc1ccc(-c2ccncc2)c2ccccc12` [TCMDC-139215], the “% Inhibition” value was -22.47%. In the case of `Cc1cc(Nc2ccc(C(C)(C)C)cc2)c2[nH]ncc2n1` [TCMDC-131536], the “% Inhibition” value is reported as -25.63%. In the case of `N#Cc1cccc(CNC(=O)c2cccc(Nc3ccnc4ccc(F)cc34)c2)c1` [TCMDC-136309], the “% Inhibition” value is reported as 21.53%. In the case of `O=C(NC1CCN(Cc2ccccc2)C1)c1ccc(Nc2ccc(Br)cc2)nc1` (centres unmarked) [TCMDC-133798], the “% Inhibition” value is reported as -17.8%. With `Cc1ccc(NC(=O)c2cccc(CN3CCCN(CC4CCCCC4)CC3)c2)cc1F` [TCMDC-135958] the “% Inhibition” value was -34.77%. `CCCN(CCC)CCCNc1ccc(C(=O)Nc2ccc(OCC)cc2)cc1[N+](=O)[O-]` [TCMDC-125691] was tested, and the “% Inhibition” value was 12.73%. With `Clc1cc(Cl)cc(Nc2ccnc(Nc3cc(Cl)cc(Cl)c3)n2)c1` [TCMDC-134277] the “% Inhibition” value was -19.19%. `O=C(N[C@@H](CC1CCCCC1)C(=O)NCCN1CCOCC1)c1ccc(O)c(-c2ccc(Cl)c(Cl)c2)c1` [TCMDC-140854] was tested, and the “% Inhibition” value was 37.92%. For `CC1CCN(CC[C@H]2CCCN2S(=O)(=O)c2cccc(NC(=O)c3cc4ccccc4s3)c2)CC1` [TCMDC-141077], the “% Inhibition” value was -68%. `COc1ccc(CNC2CCN(C)CC2)cc1-c1ccc(S(=O)(=O)NC2CCC2)c(F)c1` [TCMDC-132263] was tested, and the “% Inhibition” value was 28.54%. For `Cc1cccc(-n2c(=O)c3c4c(sc3n3c(SCCC(C)C)nnc23)CCCC4)c1` [TCMDC-125651], the “% Inhibition” value was 34.66%. In the case of `O=C(NCc1cccc(F)c1)Nc1cccc(-c2cccc(-c3nc4ccc(C(F)(F)F)cc4[nH]3)c2)c1` [TCMDC-133292], the “% Inhibition” value is reported as -20.5%. With `COc1ccc(CNC2Cc3ccccc3C2)cc1-c1ccc(S(=O)(=O)NCc2cccnc2)s1` [TCMDC-132260] the “% Inhibition” value was 33.12%. In the case of `COc1cc(Nc2ncc3c(C)nc(-c4cc5ccccc5[nH]4)n3n2)cc(OC)c1OC` [TCMDC-138905], the “% Inhibition” value is reported as 5.084%. `CC(C)(CNCCOc1ccc(Cl)cc1)c1nc(-c2ccc(Cl)c(O)c2)c(-c2ccnc(N)n2)[nH]1` [TCMDC-141161] was tested, and the “% Inhibition” value was 36.73%. `CC(C)c1ccc(N2CCN(CCCCNC(=O)c3ccc(NC(=O)c4cc(Cl)cc(Cl)c4)cc3)CC2)cc1` [TCMDC-138232] was tested, and the “% Inhibition” value was -31.61%. `O=C(Cc1ccccc1)NC(CCN1CCC(NC(=O)c2ccc(Cl)cc2)CC1)c1ccc(Cl)c(Cl)c1` (stereo not drawn) [TCMDC-141709] was tested, and the “% Inhibition” value was -3.295%. `CCc1cc2c(N)nc(N)nc2nc1-c1ccccc1` [TCMDC-131931] was tested, and the “% Inhibition” value was 14.27%. In the case of `O=C(NCCCCN1CCC(c2ccc3c(c2OCCOCCO)CCCC3)CC1)c1ccc(-c2ccc(C(F)(F)F)cc2)cc1` [TCMDC-138762], the “% Inhibition” value is reported as 96.11%. For `CC(=O)Oc1c(Br)c(C)nc(C)c1-c1ccc(Oc2ccc(OC(F)(F)F)cc2)cc1` [TCMDC-137383], the “% Inhibition” value was 72.41%. With `Clc1cc(Nc2ncnc3sc(C#Cc4ncc[nH]4)cc23)ccc1OCc1ccccn1` [TCMDC-135429] the “% Inhibition” value was -6.463%. `COC(=O)c1ccc(NC(=O)Nc2cccc(CCNCc3ccccc3)c2)cc1` [TCMDC-141910] was tested, and the “% Inhibition” value was 76.66%. In the case of `O=C(NCC1CCC(CNCCCc2ccccc2)CC1)c1cc(Cl)cc(Cl)c1` (stereo not drawn) [TCMDC-140679], the “% Inhibition” value is reported as -14.35%. In the case of `O=C(NC1CCN(Cc2ccc(Cl)cc2)CC1)c1cn(-c2ccccc2)nc1-c1cccnc1` [TCMDC-125254], the “% Inhibition” value is reported as -34.02%. For `Cc1cc2nc(-c3ccc(C(=O)NC4CCN(Cc5ccccc5)CC4)s3)[nH]c2cc1C` [TCMDC-140513], the “% Inhibition” value was 1.433%. In the case of `CC(=O)c1c(C)[nH]c(C(=O)Nc2ccc(-c3nc4ccc(C)cc4s3)cc2)c1C` [TCMDC-124493], the “% Inhibition” value is reported as 55.35%. In the case of `COc1cc(C(=O)NCCCN2CCN(c3cccc(Cl)c3)CC2)ccc1-c1cc2cc(Cl)c(Cl)cc2[nH]1` [TCMDC-139622], the “% Inhibition” value is reported as 6.24%. `CN(C)CCCNCCS(=O)(=O)c1cccc(Nc2ccc(-c3cccc(N(C)C)c3)cn2)c1` [TCMDC-134369] was tested, and the “% Inhibition” value was 11.18%. In the case of `O=C(NCCN1CCC(c2ccncc2)CC1)c1cccc(Nc2nccc(Nc3ccc(Oc4ccccc4)cc3)n2)c1` [TCMDC-138607], the “% Inhibition” value is reported as -52.85%. In the case of `Cc1cc(C(=O)Nc2ccc3c(c2)CCN3C2CCN(Cc3cccc(F)c3F)C2)no1` (centres unmarked) [TCMDC-135079], the “% Inhibition” value is reported as -28.63%. For `FC(F)(F)c1ccc2[nH]c(-c3ccc(-c4cccc(CN5CCC(CCN6CCCCC6)CC5)c4)cc3)nc2c1` [TCMDC-133941], the “% Inhibition” value was 100.4%. In the case of `CCc1nc(N)nc(N)c1-c1cccc(Cl)c1` [TCMDC-137371], the “% Inhibition” value is reported as -15%. For `CC(C)CCn1c(Sc2ccc(C#N)c([N+](=O)[O-])c2)nnc1-c1ccc(Cl)cc1` [TCMDC-135596], the “% Inhibition” value was 54.47%. For `Cc1cccc2[nH]c(C3CCN(CC4CCN(C(=O)/C=C/c5ccc(Cl)c(Cl)c5)CC4)CC3)nc12` [TCMDC-140146], the “% Inhibition” value was -0.3523%. For `CC(CC1CCCCC1)NCc1ccccc1OCCC(=O)N1CCCC1C(N)=O` (centres unmarked) [TCMDC-140917], the “% Inhibition” value was -9.137%. With `COCCN(C(=O)Cc1cccs1)C(C(=O)NCc1ccc(OC)cc1)c1ccc(C(C)C)cc1` (stereo not drawn) [TCMDC-125625] the “% Inhibition” value was -2.779%. For `Cc1[nH]c(C)c(-c2ccc(CCc3ccc(N)cc3)cc2)c(=O)c1Cl` [TCMDC-135678], the “% Inhibition” value was 70.67%. `COc1ccc(Nc2nccc(-c3c(-c4cccc(NC(=O)c5c(F)cccc5F)c4)nn4ccccc34)n2)cc1Cl` [TCMDC-135970] was tested, and the “% Inhibition” value was -50.42%. `O=C(NC1CCC(CN2CCC(c3c[nH]c4ccccc34)CC2)CC1)c1cc(-c2ccccc2)c(C(F)(F)F)s1` (stereo not drawn) [TCMDC-140356] was tested, and the “% Inhibition” value was 23.32%. `O=C(Nc1ccc(-c2cncc(NCCCN3CCCC3)c2)cc1)c1ccccc1` [TCMDC-133799] was tested, and the “% Inhibition” value was 7.133%. In the case of `c1ccc2c(NCCCCCCCNc3ccnc4ccccc34)ccnc2c1` [TCMDC-137897], the “% Inhibition” value is reported as 122.9%. In the case of `N#Cc1ccc2c(c1)CCN(CCC1CCC(NC(=O)c3cc4ccc(Br)cc4[nH]3)CC1)C2` (centres unmarked) [TCMDC-139195], the “% Inhibition” value is reported as -25.15%. `CNc1ccc(CNCc2cccc(-c3ccc(-c4nc5ccccc5[nH]4)s3)c2)cc1.O=C(O)C(F)(F)F` [TCMDC-132977] was tested, and the “% Inhibition” value was -37.37%. With `CCNc1cc(C(=O)N[C@@H](Cc2ccccc2)[C@H](O)CNC2CCC(C)(C)CC2)cc(N2CCCCS2(=O)=O)c1` [TCMDC-135108] the “% Inhibition” value was 43.04%. In the case of `CCCCNCc1ccc(-c2nc(CN(C(=O)Nc3cc([N+](=O)[O-])ccc3F)C3Cc4ccccc4C3)cs2)cc1` [TCMDC-141640], the “% Inhibition” value is reported as 54.3%. For `COc1cccc(Nc2nc(NCCO)c3ccccc3n2)c1.Cl` [TCMDC-124573], the “% Inhibition” value was 23.38%. `CC(C)(CC1CCCCC1)NC(=O)[C@H](CC1CCCCC1)Nc1ccc(C#N)c2ccccc12` [TCMDC-136632] was tested, and the “% Inhibition” value was -68.15%. For `CCCc1cc(C)ccc1OCCCON1C(N)=NC(N)=NC1(C)C` [TCMDC-131320], the “% Inhibition” value was 40.89%. With `O=C(C=Cc1ccc(Cl)c(Cl)c1)NC1CCN(CCc2ccccc2)CC1` [TCMDC-134274] the “% Inhibition” value was 3.334%. With `Cc1cccc(-c2nn(-c3ccccc3)c3[nH]c(=O)c(CN4CCSCC4)cc23)c1` [TCMDC-124897] the “% Inhibition” value was 84.44%. For `COc1ccc(CN2CCC(C(=O)Nc3cccc(-c4cccc(Cl)c4)c3)CC2)cc1O` [TCMDC-124610], the “% Inhibition” value was -57.51%. For `COc1cc(NC2CCCC(NCc3cn(S(=O)(=O)c4ccccc4)c4ccccc34)C2)nc2ccccc12` (centres unmarked) [TCMDC-140505], the “% Inhibition” value was 77.87%. With `OC(c1cccc2ccccc12)C1CN(CCc2ccccc2)CCC1(O)c1ccccc1` (stereo not drawn) [TCMDC-131998] the “% Inhibition” value was 42.45%. With `Cc1c(C)c2c(c(C)c1O)CC[C@@](C)(C(=O)N1CCC(CCN3CCC(c4c[nH]c5ccccc45)CC3)CC1)O2` [TCMDC-139898] the “% Inhibition” value was 69.88%. In the case of `Cc1cccc2[nH]c(-c3cccc(-c4cccc(CNC(C)C)c4)c3)nc12` [TCMDC-132738], the “% Inhibition” value is reported as -9.933%. In the case of `Cc1cccc2[nH]c(-c3cccc(-c4ccc(NC(=O)CS(C)(=O)=O)cc4)c3)nc12` [TCMDC-136851], the “% Inhibition” value is reported as -1.399%. In the case of `c1cc(CN2CCCCC2)cc(-c2cccc(-c3nc4ccccc4[nH]3)c2)c1` [TCMDC-133914], the “% Inhibition” value is reported as -55.81%. `CCNc1cc(C(=O)N[C@@H](Cc2ccccc2)[C@H](O)CNC2(CC(C)C)CC2)cc(N2CCCCS2(=O)=O)c1` [TCMDC-135258] was tested, and the “% Inhibition” value was -2.163%.
